# Key:
# [1] = biological target: Dolichyl-diphosphooligosaccharide--protein glycosyltransferase subunit 1 (UniProt P04843); assay: cross-link between two proteins; cross-linking mass spectrometry
# [2] = biological target: Vesicle-associated membrane protein-associated protein A (UniProt Q9P0L0); assay: as above
# Dynactin subunit 2 = Dynactin subunit 2 (UniProt Q99KJ8); assay: as above
# Dynactin subunit 3 = Dynactin subunit 3 (UniProt Q9Z0Y1); assay: as above
# Dynamin-3 = Dynamin-3 (UniProt Q8BZ98); assay: as above
# [3] = biological target: Dynein light chain 2, cytoplasmic (UniProt Q9D0M5); assay: as above
# Protein piccolo = Protein piccolo (UniProt Q9QYX7); assay: as above
# [4] = biological target: EH domain-containing protein 1 (UniProt Q9WVK4); assay: as above
# [5] = biological target: ER membrane protein complex subunit 2 (UniProt Q9CRD2); assay: as above
# ERO1-like protein alpha = ERO1-like protein alpha (UniProt Q96HE7); assay: as above
# [6] = biological target: Elongation factor 1-alpha 2 (UniProt P62631); assay: as above
# [7] = biological target: Epidermal growth factor receptor substrate 15-like 1 (UniProt Q9UBC2); assay: as above
# Erlin-1 = Erlin-1 (UniProt Q91X78); assay: as above
# [8] = biological target: Eukaryotic translation initiation factor 2 subunit 3, X-linked (UniProt Q9Z0N1); assay: as above
# [9] = biological target: Eukaryotic translation initiation factor 3 subunit B (UniProt Q8JZQ9); assay: as above
# Flotillin-1 = Flotillin-1 (UniProt O75955); assay: as above
# Flotillin-2 = Flotillin-2 (UniProt Q60634); assay: as above
# [10] = biological target: Fragile X messenger ribonucleoprotein 1 (UniProt Q06787); assay: as above
# [11] = biological target: 10 kDa heat shock protein, mitochondrial (UniProt P61604); assay: cross-linking mass spectrometry
# [12] = biological target: Heat shock cognate 71 kDa protein (UniProt P11142); assay: cross-linking mass spectrometry
# [13] = biological target: Heat shock 70 kDa protein 1B (UniProt P0DMV9); assay: cross-link between two proteins; cross-linking mass spectrometry
# Syntaxin-8 = Syntaxin-8 (UniProt Q9UNK0); assay: cross-linking mass spectrometry
# [14] = biological target: Gamma-soluble NSF attachment protein (UniProt Q99747); assay: cross-link between two proteins; cross-linking mass spectrometry
# [15] = biological target: Fructose-bisphosphate aldolase A (UniProt P05064); assay: as above
# [16] = biological target: Gamma-aminobutyric acid receptor subunit beta-1 (UniProt P50571); assay: as above
# Dynactin subunit 2, sequence (Q99KJ8 whole entry): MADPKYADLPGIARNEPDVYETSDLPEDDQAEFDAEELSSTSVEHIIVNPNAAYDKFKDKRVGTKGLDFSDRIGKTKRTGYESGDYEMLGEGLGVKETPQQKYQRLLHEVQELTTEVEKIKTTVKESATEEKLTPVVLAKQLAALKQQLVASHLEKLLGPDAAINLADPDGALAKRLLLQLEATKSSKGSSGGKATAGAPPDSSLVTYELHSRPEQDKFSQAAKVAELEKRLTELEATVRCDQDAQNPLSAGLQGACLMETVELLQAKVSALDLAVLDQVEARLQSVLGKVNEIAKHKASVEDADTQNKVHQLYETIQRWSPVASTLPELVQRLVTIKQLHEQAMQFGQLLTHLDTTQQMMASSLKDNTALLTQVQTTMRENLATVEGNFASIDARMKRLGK
# Flotillin-1, sequence (O75955 whole entry): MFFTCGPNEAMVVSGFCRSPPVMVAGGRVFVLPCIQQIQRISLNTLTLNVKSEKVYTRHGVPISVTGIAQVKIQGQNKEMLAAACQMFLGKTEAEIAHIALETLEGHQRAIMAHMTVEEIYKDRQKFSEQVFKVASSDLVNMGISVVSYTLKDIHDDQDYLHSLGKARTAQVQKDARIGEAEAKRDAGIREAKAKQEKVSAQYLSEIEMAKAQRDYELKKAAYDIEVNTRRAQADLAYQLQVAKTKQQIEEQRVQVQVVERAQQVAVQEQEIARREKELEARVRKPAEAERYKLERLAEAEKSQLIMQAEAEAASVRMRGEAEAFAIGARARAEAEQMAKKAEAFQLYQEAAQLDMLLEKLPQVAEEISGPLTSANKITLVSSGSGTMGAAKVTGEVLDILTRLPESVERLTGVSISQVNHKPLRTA
# ERO1-like protein alpha, sequence (Q96HE7 whole entry): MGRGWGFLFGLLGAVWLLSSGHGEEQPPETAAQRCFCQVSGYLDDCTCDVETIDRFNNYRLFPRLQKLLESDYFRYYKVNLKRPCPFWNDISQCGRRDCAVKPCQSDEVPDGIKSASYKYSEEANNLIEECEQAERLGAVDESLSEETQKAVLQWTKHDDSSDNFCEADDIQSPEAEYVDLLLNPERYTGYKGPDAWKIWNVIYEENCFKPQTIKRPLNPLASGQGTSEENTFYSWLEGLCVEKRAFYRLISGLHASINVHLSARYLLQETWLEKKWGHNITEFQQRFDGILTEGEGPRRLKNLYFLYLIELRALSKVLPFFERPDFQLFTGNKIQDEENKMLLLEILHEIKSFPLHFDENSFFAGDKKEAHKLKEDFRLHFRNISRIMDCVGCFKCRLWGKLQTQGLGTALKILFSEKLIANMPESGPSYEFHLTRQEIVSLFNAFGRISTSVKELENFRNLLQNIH
# Peptidyl-prolyl cis-trans isomerase F, mitochondrial, P30405, sequence (P30405 whole entry): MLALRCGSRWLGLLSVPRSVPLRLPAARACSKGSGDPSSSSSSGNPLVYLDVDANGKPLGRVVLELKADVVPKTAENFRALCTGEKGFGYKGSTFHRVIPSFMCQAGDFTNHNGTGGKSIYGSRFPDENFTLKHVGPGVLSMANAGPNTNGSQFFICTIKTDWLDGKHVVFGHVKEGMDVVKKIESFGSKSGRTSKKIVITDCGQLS
# Flotillin-2, sequence (Q60634 whole entry): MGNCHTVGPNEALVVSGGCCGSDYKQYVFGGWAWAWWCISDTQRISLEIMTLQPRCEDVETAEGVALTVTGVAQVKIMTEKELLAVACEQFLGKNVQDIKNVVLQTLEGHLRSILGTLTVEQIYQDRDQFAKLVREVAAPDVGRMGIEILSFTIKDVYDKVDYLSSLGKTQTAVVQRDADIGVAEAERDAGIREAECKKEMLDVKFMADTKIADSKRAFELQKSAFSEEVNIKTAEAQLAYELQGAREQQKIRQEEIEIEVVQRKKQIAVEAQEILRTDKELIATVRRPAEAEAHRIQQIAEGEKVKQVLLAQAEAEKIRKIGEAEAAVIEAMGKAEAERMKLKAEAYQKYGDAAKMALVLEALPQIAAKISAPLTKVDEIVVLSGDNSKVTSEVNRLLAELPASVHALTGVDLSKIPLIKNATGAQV
# Heat shock 70 kDa protein 1B, sequence (P0DMV9 whole entry): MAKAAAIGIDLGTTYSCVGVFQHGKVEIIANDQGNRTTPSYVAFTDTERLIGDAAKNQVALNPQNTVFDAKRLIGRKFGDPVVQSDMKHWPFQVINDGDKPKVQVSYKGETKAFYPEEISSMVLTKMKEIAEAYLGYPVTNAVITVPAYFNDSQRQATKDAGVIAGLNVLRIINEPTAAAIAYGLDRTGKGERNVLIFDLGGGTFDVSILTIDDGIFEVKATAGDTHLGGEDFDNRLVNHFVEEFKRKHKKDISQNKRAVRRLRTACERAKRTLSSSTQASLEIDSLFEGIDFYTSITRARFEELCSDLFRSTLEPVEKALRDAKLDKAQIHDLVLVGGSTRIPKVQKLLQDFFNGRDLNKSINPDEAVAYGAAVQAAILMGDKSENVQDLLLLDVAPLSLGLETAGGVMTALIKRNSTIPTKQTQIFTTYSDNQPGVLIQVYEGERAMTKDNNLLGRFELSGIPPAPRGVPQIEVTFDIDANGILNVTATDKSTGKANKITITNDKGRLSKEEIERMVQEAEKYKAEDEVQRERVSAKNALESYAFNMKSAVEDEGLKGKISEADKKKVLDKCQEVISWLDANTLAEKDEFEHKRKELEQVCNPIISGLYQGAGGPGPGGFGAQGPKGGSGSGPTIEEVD
# 10 kDa heat shock protein, mitochondrial, sequence (P61604 whole entry): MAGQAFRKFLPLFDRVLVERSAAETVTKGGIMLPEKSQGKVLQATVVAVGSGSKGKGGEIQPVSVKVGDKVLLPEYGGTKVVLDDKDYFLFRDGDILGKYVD
# Dynein light chain 2, cytoplasmic, sequence (Q9D0M5 whole entry): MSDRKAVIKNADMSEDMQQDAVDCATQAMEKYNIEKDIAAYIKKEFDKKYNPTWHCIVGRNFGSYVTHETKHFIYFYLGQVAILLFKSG
# Dynactin subunit 3, sequence (Q9Z0Y1 whole entry): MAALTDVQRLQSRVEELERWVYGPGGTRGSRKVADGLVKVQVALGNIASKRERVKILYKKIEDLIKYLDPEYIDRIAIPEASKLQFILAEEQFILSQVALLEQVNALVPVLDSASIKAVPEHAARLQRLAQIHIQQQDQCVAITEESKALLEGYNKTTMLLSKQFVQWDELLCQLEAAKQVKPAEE
# Syntaxin-8, sequence (Q9UNK0 whole entry): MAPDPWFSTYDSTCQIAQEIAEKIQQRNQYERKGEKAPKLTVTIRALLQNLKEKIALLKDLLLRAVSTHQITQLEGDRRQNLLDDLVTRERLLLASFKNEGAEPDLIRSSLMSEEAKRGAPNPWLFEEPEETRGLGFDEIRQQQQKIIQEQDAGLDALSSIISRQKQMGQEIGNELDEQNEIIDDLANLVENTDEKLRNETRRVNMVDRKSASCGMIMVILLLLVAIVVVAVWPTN
# Eukaryotic translation initiation factor 2 subunit 3, X-linked, sequence (Q9Z0N1 whole entry): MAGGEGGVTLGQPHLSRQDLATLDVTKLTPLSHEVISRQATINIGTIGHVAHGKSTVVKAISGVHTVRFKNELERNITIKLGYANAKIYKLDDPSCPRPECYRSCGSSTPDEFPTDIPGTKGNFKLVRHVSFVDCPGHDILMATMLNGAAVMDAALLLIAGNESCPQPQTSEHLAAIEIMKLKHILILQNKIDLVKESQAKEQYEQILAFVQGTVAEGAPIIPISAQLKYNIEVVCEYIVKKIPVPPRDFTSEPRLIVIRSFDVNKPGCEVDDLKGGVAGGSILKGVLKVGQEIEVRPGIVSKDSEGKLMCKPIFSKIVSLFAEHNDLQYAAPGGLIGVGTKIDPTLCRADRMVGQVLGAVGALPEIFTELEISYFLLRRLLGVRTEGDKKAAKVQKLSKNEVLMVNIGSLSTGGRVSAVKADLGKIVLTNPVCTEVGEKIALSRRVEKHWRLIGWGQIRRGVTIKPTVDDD
# Epidermal growth factor receptor substrate 15-like 1, sequence (Q9UBC2 whole entry): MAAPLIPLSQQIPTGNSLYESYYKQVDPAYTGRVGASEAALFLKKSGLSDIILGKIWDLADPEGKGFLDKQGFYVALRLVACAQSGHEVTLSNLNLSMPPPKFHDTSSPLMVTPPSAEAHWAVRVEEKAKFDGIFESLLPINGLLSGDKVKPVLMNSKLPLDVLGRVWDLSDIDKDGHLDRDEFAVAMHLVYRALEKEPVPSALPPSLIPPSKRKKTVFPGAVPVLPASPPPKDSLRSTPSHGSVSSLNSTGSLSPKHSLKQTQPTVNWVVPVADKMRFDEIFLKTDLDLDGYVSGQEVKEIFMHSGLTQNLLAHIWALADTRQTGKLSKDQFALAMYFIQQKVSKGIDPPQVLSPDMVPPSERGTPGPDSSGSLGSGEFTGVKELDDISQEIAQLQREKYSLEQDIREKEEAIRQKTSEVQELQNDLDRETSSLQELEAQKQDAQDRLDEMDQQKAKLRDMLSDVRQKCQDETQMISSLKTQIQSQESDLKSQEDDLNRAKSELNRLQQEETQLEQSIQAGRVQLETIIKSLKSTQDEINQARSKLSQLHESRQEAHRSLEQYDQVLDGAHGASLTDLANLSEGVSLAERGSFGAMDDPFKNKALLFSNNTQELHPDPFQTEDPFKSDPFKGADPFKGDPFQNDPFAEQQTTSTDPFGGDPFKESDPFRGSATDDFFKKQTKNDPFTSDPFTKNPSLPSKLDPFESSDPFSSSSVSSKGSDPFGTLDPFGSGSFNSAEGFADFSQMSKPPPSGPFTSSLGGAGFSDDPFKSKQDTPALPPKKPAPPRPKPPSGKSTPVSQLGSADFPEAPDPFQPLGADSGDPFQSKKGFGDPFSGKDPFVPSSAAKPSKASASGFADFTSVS
# Erlin-1, sequence (Q91X78 whole entry): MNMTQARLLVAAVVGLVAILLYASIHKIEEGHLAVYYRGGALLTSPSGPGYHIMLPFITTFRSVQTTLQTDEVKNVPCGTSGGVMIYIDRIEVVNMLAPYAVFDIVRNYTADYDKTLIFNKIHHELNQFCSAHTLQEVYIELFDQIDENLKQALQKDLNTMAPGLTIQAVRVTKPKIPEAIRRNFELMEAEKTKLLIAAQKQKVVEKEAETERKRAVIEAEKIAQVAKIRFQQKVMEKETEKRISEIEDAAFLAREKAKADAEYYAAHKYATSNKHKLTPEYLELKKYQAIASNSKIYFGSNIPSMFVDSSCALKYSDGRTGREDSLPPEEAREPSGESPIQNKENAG
substance,measurement,setting,value
"Membrane-associated progesterone receptor component 2, O15173",listed as a hit,[1],yes
same,listed as a hit,[2],yes
"Beta-centractin, Q8R5C5",listed as a hit,Dynactin subunit 2,yes
"Dynactin subunit 1, O08788",listed as a hit,Dynactin subunit 2,yes
"Dynactin subunit 2, Q99KJ8",listed as a hit,Dynactin subunit 3,yes
"Dynamin-1, P39053",listed as a hit,Dynamin-3,yes
"Protein bassoon, O88737",listed as a hit,[3],yes
same,listed as a hit,Protein piccolo,yes
"EH domain-containing protein 3, Q9QXY6",listed as a hit,[4],yes
"ER membrane protein complex subunit 8, O70378",listed as a hit,[5],yes
"Thioredoxin domain-containing protein 5, Q8NBS9",listed as a hit,ERO1-like protein alpha,yes
"Elongation factor 1-alpha 1, P10126",listed as a hit,[6],yes
"Intersectin-2, Q9NZM3",listed as a hit,[7],yes
"Erlin-2, Q8BFZ9",listed as a hit,Erlin-1,yes
"Eukaryotic translation initiation factor 2 subunit 1, Q6ZWX6",listed as a hit,[8],yes
"Eukaryotic translation initiation factor 3 subunit A, P23116",listed as a hit,[9],yes
"Syntaxin-7, O15400",listed as a hit,Flotillin-1,yes
"Flotillin-1, O08917",listed as a hit,Flotillin-2,yes
"RNA-binding protein FXR1, P51114",listed as a hit,[10],yes
"Peptidyl-prolyl cis-trans isomerase F, mitochondrial, P30405",listed as a hit,[11],yes
"BAG family molecular chaperone regulator 2, O95816",listed as a hit,[12],yes
same,listed as a hit,[13],yes
"Alpha-soluble NSF attachment protein, P54920",listed as a hit,Syntaxin-8,yes
same,listed as a hit,[14],yes
"Fructose-bisphosphate aldolase C, P05063",listed as a hit,[15],yes
"Gamma-aminobutyric acid receptor subunit gamma-2, P22723",listed as a hit,[16],yes

# — article PMC11024108
